# Data as given in ChEMBL document CHEMBL4513216, “Probing the Open Global Health Chemical Diversity Library for Multistage-Active Starting Points for Next-Generation Antimalarials” (ACS Infect Dis, 2020).
# The whole screen tested about 69,000 compounds, of which about 8,600 (12%) showed an effect of 50% or more. Only a selection was taken, and strong results are over-represented in it overall.
# System: Plasmodium berghei
# Test: Screen against P. berghei liver stage (PbLuc), transformed with Luciferase, at 10uM
# Assay type: functional, HepG2
# Conditions: tested at 10 uM
row,SMILES,INHIBITION
1,CN(CCc1ccccn1)C(=O)CCC1CCCN(c2ncccn2)C1 (centres undefined),16.1%
2,CN(C)CC(=O)N1CC2(CCN(S(=O)(=O)c3ccccc3)C2)C1,-25.8%
3,O=C(NCC(F)(F)F)C1CSCN1S(=O)(=O)c1ccc(F)cc1Cl (centres undefined),-19.6%
4,COCCn1ccc(=O)c(OCC(=O)Nc2ccccc2)c1C,-93.2%
5,COc1ccc(C2=CCN(C(=O)CN(C)Cc3ccco3)CC2)cc1,46.2%
6,CN(C)c1cc(CNC(=O)c2cc(F)ccc2F)ccn1,-2.53%
7,Cc1cnn(CC2CN(CC(=O)Nc3nccs3)CCO2)c1 (centres undefined),29.6%
8,Cc1[nH]c2ccc(CNc3cc(C#N)ccn3)cc2c1C,16.9%
9,O=C(c1ccsc1)N1CCC(Nc2cccnn2)CC1,-85%
10,COc1cccc2ccn(CCC(=O)N3CCCC(C(=O)O)C3)c12 (centres undefined),-19.7%
11,COCCn1ccc2cc(NC(C)=O)ccc21,18.2%
12,CC(C)c1cc(C(=O)N2CCN(Cc3ccc(C#N)cc3)CC2)n[nH]1,82.5%
13,O=C([C@H]1CC[C@@H]2[C@@H](CCN2Cc2nccs2)O1)N1CCCCO1,19.5%
14,CCCNCc1ccc(-c2cc(N)nc3[nH]ccc23)cc1,19.7%
15,CCN1C[C@H]2CCN(c3ncccn3)CC[C@H]2S1(=O)=O,-41.6%
16,CNc1cncc(C2CCCN2C(=O)c2ccc3c(c2)CCC3)n1 (centres undefined),54.5%
17,CC(Oc1cccc(Cl)c1)C(=O)Nc1cnn(CCN(C)C)c1 (centres undefined),60%
18,COc1cccc(OCc2cc(C(=O)NC[C@@H]3CCCN3)n[nH]2)c1,14.9%
19,CCc1ccc2c(C3CN(S(C)(=O)=O)C3)ncn2c1,40.8%
20,COc1ccc(-c2nnc(C(C)N3CCOC(C)(C)C3)o2)cc1 (centres undefined),21.6%
21,O=C(Nc1cccc(F)c1)NC1CCN(Cc2ccncc2)CC1,45.4%
22,Cc1ccsc1C(=O)NCc1ccnc(N2CCN(C)CC2)c1,4.45%
23,COC(=O)c1sc(NCc2ccc(N3CCC(O)CC3)c(F)c2)nc1Cl,91.2%
24,COc1ccc(C[C@H]2CN(c3cc(OC)ncn3)CC[C@H]2OC)cc1,74.8%
25,O=C(CCNCc1cccc(O)c1)N1CCc2sccc2C1,81.2%
26,Cc1nn(C)c(N(C)C)c1CNCCCN(C(C)C)S(C)(=O)=O,6.15%
27,O=C([C@@H]1CCO[C@@H]2CCN(Cc3ccco3)C[C@H]21)N1CCCCO1,29.8%
28,Nc1nccc(NCc2cc3n(n2)CCCN(C(=O)C2CCC2)C3)n1,28.5%
29,O=C(NCc1cc(C2CC2)n(C2CCCC2)n1)C1CC1,44.4%
